Assay [1] has as its target Vitamin D3 receptor (Homo sapiens) (UniProt P11473). The assay is described as follows: qHTS assay for small molecule agonists of vitamin D receptor signaling (AID 588543).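 Note: 0% = DMSO basal and 100% = reference agonist control.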 A digest of the protocol: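 qHTS in agonist mode: compound titrations stimulate a VDR-driven β-lactamase reporter in HEK293T cells over 16 h at 37 °C. Response normalized to 50 nM 1α,25-dihydroxyvitamin D3 = 100%, DMSO = 0%; Hill fitting gives EC50 and maximal response.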

The nature of assay [2]: qHTS assay for small molecule antagonists of retinoid X receptor alpha signaling (AID 588546; active = well fitted inhibition curve with a large enough effect in the signal ratio, with a control signal flat, not every such curve was filed as active; the % refers to the signal ratio; note: potency is the fitted concentration of half-maximal effect;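 for max response: cells stimulated with 9-cis-retinoic acid as agonist; % is set by controls: 0 for no effect and ±100 for the full control effect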). The conditions noted are these: HEK293T RXRa-UAS-bla, beta-lactamase ratio, antagonist mode; measured here: W530 green channel, cytotoxicity proxy. A digest of the protocol: (§1)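 Beta-lactamase reporter inhibition, read as CCF4 fluorescence ratio (ex 405, em 460/530 nm) after 2 h at RT. HEK293T UAS-bla cells, 2500/well, were stimulated with 9-cis-RA at 500 or 100 nM final alongside test compound for 18 h at 37 C.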

For assay [3], the target named is Retinoic acid receptor RXR-alpha (Homo sapiens) (UniProt P19793). Described as above. The conditions noted are these: HEK293T RXRa-UAS-bla, beta-lactamase ratio, antagonist mode. A digest of the protocol:
as §1

In assay [4] the target is Peroxisome proliferator-activated receptor gamma (Homo sapiens) (UniProt P37231). The assay is described as follows: qHTS assay for small molecule agonists of peroxisome proliferator-activated receptor gamma signaling (AID 588536; active = well fitted curve in the direction sought with a large enough effect in the signal ratio, with a control signal flat, not every such curve was filed as active; the % refers to the signal ratio;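 note: 0% = DMSO basal wells and 100% = rosiglitazone at 2 µM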). The method, boiled down: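 GeneBLAzer PPAR-gamma-UAS-bla HEK293 cells in 1% charcoal/dextran-treated FBS medium were treated 16 h at 37 C with compounds. Beta-lactamase activity was read by CCF4 ratio (460/530 nm). Response was normalized to 2 uM rosiglitazone (100%) and DMSO, then Hill-fitted for EC50 and efficacy.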

Assay [5] shares this target. The experiment in a line: qHTS assay for small molecule antagonists of peroxisome proliferator-activated receptor gamma signaling (AID 588537; active = well fitted inhibition curve with a large enough effect in the signal ratio, with a control signal flat, not every such curve was filed as active; the % refers to the signal ratio;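 note: reporter cells co-stimulated with 50 nM rosiglitazone agonist during compound treatment; % of control where 0% means no effect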). A digest of the protocol: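 We seeded GeneBLAzer HEK293 reporter cells at 3000 per well, allowed 6-6.5 h attachment at 37 C, then co-treated with test compound titrations and 50 nM rosiglitazone overnight (16 h). Inhibition was quantified from 460/530 nm emission ratios.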
In general terms: qHTS replaces the single test concentration by a dilution series.

The target in assay [6] is Vitamin D3 receptor (Homo sapiens) (UniProt P11473). The experiment in a line: qHTS assay for small molecule antagonists of vitamin D receptor signaling (AID 588541).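 Note: receptor activated by calcitriol during compound treatment; series mostly up to about 77 µM; % is set by controls: 0 for no effect and ±100 for the full control effect.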 The method, boiled down:
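VDR-UAS-bla HEK293T cells (2000/well, 2% charcoal-stripped FBS) were treated with titrated compounds plus 1-alpha,25-dihydroxyvitamin D3 (50 nM or 3 nM final) for 16 h at 37 C. CCF4 beta-lactamase fluorescence was read; Hill fits gave IC50.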

A short description of assay [7]: qHTS assay for small molecule agonists of retinoid X receptor alpha signaling (AID 588544). Note: potency is the fitted concentration of half-maximal effect. The conditions noted are these: HEK293T RXRa-UAS-bla, beta-lactamase reporter, 18 h; 530 nm emission.
Assay [8] has as its target Retinoic acid receptor RXR-alpha (Homo sapiens) (UniProt P19793). The assay is described as above.
For assay [9], the target named is Thyroid hormone receptor beta (Homo sapiens) (UniProt P10828). The experiment in a line: qHTS assay for small molecule agonists of thyroid hormone receptor beta signaling (AID 588545).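 Note: 0% = DMSO only and 100% = 10 nM T3.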 The method, boiled down:
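TR-UAS-bla GripTite HEK 293 cells (2500/well, medium with 2% charcoal/dextran FBS) were treated in agonist mode for 18 h at 37 C, titrated. Beta-lactamase was read by CCF4 ratio after 2 h; normalized to 10 nM T3 (100%) and DMSO, Hill-fitted for EC50 and efficacy.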

The target is the same in assay [10]. The experiment in a line: qHTS assay for small molecule antagonists of thyroid hormone receptor beta signaling (AID 588547; active = well fitted inhibition curve with a large enough effect in the signal ratio, with a control signal flat, not every such curve was filed as active; the % refers to the signal ratio;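 note: cells stimulated with 0.4 nM T3 agonist during compound exposure; series mostly up to about 77 µM; % is set by controls: 0 for no effect and ±100 for the full control effect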). The following applies: TR-UAS-bla HEK293, beta-lactamase ratio, antagonist mode, 18 h. The method, boiled down: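 TR-UAS-bla GripTite HEK293 cells in 2% charcoal/dextran FBS medium were preincubated 4 h at 37 C, given compound (0.59 nM to 92 uM) plus 0.4 nM T3 (final) for 18 h, then CCF4 for 2 h at RT; Hill fit gave IC50.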

The target in assay [11] is Luciferin 4-monooxygenase (Photinus pyralis) (UniProt P08659). The experiment in a line: Biochemical firefly luciferase enzyme assay for NPC (AID 624030; active = well fitted inhibition curve with a large enough effect;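 note: purified P. pyralis luciferase at 10 nM with luciferin and ATP substrate; series mostly up to about 59 µM; 0% = DMSO and -100% = full luciferase inhibition by PTC124 control; nearly all actives have a fitted effect of over 70% in size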). A digest of the protocol: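 Counter-screen for direct inhibition of the luciferase enzyme by approved-drug library compounds, run at 10 nM enzyme in 50 mM Tris acetate (final). Luminescence was read within 5 min of enzyme-buffer addition and normalized to PTC124 versus DMSO (0%).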

For assay [12], the target named is Voltage-gated inwardly rectifying potassium channel KCNH2 (Homo sapiens) (UniProt Q12809). The assay is described as follows: qHTS Assay for Small Molecule Inhibitors of the Human hERG Channel Activity (AID 588834; active = well fitted inhibition curve with a large enough effect;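 note: top concentration of the series differs between compounds; % is set by controls: 0 for no effect and ±100 for the full control effect; lower thallium flux fluorescence means stronger hERG block; nearly all actives have a fitted effect of over 50% in size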). A digest of the protocol: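 Measured: FluxOR fluorescence after thallium stimulation in U2OS cells transduced with hERG by baculovirus. Compounds pre-incubated around 10 min; medium Opti-MEM with 2% FCS. AC50 from Hill equation.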

The target of assay [13] is Peroxisome proliferator-activated receptor delta (Homo sapiens) (UniProt Q03181). The assay is described as follows: qHTS assay for small molecule antagonists of peroxisome proliferator-activated receptor delta signaling (AID 588535; active = well fitted inhibition curve with a large enough effect in the signal ratio, with a control signal flat, not every such curve was filed as active; the % refers to the signal ratio). The method, boiled down:
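Reporter: UAS-bla under PPAR-delta response element, HEK293T host. Medium: 2% charcoal/dextran FBS. Dosing: titration, 18 hrs, 37 C. Detection: CCF4, 2 hrs RT, 405 ex/460 and 530 em.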

Several values for one entry are separate records, joined by “and”; a condition that tells them apart may be missing. Identical values can stand only once. Records with an inconclusive call do not appear. Activity calls are given as the source filed them. Unless noted, calls come from the whole dose curve.

Peroxisome proliferator-activated receptor delta (Homo sapiens), sequence (Q03181 whole entry, looked up): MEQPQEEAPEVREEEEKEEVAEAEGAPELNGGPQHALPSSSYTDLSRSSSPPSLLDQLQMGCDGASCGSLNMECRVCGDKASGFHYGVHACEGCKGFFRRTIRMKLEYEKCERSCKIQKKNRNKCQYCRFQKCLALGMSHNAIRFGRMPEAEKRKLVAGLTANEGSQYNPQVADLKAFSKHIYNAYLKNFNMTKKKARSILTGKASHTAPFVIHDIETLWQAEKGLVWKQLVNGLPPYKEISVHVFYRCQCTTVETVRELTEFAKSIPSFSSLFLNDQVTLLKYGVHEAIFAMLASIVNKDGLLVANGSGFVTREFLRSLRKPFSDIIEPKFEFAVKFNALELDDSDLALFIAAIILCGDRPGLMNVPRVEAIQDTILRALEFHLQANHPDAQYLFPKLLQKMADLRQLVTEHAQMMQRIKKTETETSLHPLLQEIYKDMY
Voltage-gated inwardly rectifying potassium channel KCNH2 (Homo sapiens), sequence (Q12809 whole entry, looked up): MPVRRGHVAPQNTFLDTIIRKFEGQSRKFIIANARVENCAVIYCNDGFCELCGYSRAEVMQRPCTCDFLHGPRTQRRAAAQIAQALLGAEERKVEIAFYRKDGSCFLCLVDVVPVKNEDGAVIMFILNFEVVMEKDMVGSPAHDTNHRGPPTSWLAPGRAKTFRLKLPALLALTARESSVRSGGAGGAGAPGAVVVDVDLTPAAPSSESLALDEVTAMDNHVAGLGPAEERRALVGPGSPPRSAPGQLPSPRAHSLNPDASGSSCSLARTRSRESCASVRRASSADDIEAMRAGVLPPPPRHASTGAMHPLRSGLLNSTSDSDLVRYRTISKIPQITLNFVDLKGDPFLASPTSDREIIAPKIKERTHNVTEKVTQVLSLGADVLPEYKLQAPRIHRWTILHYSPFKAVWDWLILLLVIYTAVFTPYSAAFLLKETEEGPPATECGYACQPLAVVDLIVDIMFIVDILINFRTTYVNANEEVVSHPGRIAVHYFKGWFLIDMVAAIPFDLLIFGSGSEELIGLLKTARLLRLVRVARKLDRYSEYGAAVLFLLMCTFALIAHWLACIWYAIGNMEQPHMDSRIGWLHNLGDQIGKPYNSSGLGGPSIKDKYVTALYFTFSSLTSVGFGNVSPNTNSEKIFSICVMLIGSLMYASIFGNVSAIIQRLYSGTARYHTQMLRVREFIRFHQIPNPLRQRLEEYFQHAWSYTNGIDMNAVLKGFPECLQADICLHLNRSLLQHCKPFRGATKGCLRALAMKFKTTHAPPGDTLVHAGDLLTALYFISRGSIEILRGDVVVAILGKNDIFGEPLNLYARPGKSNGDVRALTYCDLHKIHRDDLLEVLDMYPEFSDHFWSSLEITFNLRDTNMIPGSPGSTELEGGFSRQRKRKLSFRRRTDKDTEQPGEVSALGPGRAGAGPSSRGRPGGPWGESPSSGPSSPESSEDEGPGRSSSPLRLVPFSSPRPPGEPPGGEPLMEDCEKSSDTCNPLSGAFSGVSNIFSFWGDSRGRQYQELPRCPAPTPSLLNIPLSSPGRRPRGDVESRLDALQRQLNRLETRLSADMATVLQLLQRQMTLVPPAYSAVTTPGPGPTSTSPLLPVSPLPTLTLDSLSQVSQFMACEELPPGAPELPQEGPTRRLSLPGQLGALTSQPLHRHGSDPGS
Thyroid hormone receptor beta (Homo sapiens), sequence (P10828 whole entry, looked up): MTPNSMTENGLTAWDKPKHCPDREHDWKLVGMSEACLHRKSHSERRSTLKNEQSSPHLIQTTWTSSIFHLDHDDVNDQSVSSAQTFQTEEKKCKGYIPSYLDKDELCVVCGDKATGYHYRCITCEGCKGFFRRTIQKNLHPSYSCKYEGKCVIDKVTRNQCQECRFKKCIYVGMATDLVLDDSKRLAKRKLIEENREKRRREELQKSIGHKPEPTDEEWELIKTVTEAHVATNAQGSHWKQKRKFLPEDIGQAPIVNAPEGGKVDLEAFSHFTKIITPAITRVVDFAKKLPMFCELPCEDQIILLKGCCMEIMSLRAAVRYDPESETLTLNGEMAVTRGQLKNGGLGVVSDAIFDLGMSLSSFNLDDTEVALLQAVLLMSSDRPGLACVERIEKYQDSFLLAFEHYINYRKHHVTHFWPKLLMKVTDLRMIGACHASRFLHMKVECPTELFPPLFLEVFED
Vitamin D3 receptor (Homo sapiens), sequence (P11473 whole entry, looked up): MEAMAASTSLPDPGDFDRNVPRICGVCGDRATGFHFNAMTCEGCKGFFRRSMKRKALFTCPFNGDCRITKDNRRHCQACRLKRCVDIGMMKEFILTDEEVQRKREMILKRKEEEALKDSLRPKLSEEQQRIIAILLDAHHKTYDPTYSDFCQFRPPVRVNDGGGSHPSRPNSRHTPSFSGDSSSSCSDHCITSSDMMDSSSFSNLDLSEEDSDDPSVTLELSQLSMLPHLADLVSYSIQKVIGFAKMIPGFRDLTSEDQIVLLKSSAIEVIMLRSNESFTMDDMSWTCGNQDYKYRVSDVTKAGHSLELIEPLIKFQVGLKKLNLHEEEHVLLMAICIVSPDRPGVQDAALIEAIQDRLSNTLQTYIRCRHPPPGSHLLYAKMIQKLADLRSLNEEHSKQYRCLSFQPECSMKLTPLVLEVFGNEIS
Luciferin 4-monooxygenase (Photinus pyralis), sequence (P08659 whole entry, looked up): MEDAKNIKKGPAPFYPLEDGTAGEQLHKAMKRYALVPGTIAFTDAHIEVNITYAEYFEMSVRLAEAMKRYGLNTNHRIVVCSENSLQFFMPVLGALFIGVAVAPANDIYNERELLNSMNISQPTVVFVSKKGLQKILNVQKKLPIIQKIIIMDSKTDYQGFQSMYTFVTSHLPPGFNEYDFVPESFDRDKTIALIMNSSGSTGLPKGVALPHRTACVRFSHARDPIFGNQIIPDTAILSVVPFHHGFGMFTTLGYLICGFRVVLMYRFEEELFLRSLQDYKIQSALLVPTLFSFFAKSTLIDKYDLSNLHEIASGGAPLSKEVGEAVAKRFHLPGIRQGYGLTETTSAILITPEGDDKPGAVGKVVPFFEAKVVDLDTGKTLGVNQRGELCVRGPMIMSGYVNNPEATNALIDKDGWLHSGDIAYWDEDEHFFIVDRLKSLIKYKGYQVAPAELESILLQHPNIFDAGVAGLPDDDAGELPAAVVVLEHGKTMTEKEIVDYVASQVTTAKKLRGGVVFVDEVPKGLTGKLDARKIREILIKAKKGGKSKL
Peroxisome proliferator-activated receptor gamma (Homo sapiens), sequence (P37231 whole entry, looked up): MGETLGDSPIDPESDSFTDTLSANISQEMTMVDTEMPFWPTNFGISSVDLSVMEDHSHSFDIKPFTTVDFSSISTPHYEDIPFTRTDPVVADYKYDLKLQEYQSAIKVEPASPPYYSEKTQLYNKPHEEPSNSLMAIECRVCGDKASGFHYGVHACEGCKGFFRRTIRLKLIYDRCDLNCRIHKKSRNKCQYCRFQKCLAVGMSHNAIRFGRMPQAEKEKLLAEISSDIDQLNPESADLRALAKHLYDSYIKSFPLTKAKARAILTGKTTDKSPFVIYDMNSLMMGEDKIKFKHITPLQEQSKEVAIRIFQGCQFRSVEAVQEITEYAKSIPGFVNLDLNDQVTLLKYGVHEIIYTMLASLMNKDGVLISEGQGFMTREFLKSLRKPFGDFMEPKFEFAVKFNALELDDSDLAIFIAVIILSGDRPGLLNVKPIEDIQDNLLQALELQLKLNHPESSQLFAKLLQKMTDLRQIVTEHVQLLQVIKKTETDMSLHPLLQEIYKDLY
Retinoic acid receptor RXR-alpha (Homo sapiens), sequence (P19793 whole entry, looked up): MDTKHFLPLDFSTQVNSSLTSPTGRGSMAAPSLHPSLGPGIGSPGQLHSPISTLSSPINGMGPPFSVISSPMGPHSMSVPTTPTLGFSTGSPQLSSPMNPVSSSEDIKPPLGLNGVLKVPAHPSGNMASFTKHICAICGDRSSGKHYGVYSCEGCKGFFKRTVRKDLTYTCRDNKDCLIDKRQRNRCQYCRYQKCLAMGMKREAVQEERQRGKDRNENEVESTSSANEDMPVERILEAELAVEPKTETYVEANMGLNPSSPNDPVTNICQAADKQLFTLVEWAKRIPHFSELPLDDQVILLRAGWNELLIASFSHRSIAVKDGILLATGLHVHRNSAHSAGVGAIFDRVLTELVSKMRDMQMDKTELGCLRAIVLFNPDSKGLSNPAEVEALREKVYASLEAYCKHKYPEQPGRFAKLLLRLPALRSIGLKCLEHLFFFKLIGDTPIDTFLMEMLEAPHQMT

Take `CCN(CC)CCOc1ccc(/C(=C(\Cl)c2ccccc2)c2ccccc2)cc1`: in [1], the result was inactive. Moreover, the max response in assay [2] is -2.07%. For the same compound, the Potency in assay [3] was 39.8 µM (active).
`OCCOCCN1CCN(C(c2ccccc2)c2ccc(Cl)cc2)CC1` (stereo unspecified): the outcome in assay [4], in assay [5], in assay [6], in assay [1] and in [9] was inactive. For the same compound, the max response in assay [7] was 11.6%; in [2], 2.38%; in assay [3], -14.3% (inactive). Moreover, the Potency entry in [8] and in assay [11] was “inactive” throughout. The activity change % (negative = inhibition) in assay [10] is -10.5% (inactive).
As for `c1ccc2occc2c1`, the call in assay [4], in [6], in assay [1] and in [9] was inactive. The max response in assay [7] was -16.2%; in assay [2], -13.5% and -7.35%; in assay [3], 6.36% (inactive) and -5.03% (inactive). Further, the Potency entry in [8], in [12] and in assay [11] was “inactive” each time.
In the case of `Nc1cccc2c(N)cccc12`, the outcome in [4], in assay [5], in assay [1] and in assay [9] was inactive. In addition, the max response in [7] was 9.18%; in assay [2], 0.949% and -3.88%; in assay [3] it was -3.27% (inactive) and -4.14% (inactive). Also, the Potency entry in assay [8], in [12] and in assay [11] was “inactive” each time. Further, the activity change % (negative = inhibition) in [10] is 0% (inactive) and 7.22% (inactive).
As for `OCc1c[nH]c2ccccc12`, the compound was called inactive in assay [4], in [6], in assay [1] and in assay [9]. The max response in assay [7] is 1.88%; in [2], 2.29%; in [3], -2.51% (inactive). Moreover, the Potency result in [8] and in [12] was “inactive” each time. The activity change % (negative = inhibition) in assay [10] was 13% (inactive).
In the case of `CN1C(=O)c2ccccc2C1=O`, the compound was classed as inactive in [13], in assay [4], in assay [5], in assay [6], in assay [1] and in assay [9]. For the same compound, in assay [7], the max response is -17.2%. Moreover, the Potency entry in assay [8] was “inactive”. Further, the activity change % (negative = inhibition) in assay [10] was -4.79% (inactive).
For the compound `Cc1cc(C(C)(C)C)c(O)c(C(C)(C)C)c1`, the outcome in assay [13], in [4], in assay [5] and in assay [9] was inactive. Also, the max response in assay [7] was -14.9%. Also, the Potency in assay [8] was 17.8 µM (active). For the same compound, the activity change % (negative = inhibition) in assay [10] is -7.42% (inactive).
With `O=C(Oc1ccccc1)c1cccc(C(=O)Oc2ccccc2)c1`, the compound was called inactive in assay [13], in assay [5], in assay [6], in [1] and in [9]. In addition, the max response in assay [7] was 15.8%; in assay [2] it was 0.814%; in [3] it was -33.4% (inactive). The Potency result in assay [8] is “inactive”. Moreover, in assay [10], the activity change % (negative = inhibition) was 0.996% (inactive).

Values taken from PubChem BioAssay (NCATS).
